# In PubChem BioAssay (NCATS):
# Inconclusive results are not listed. Values without a mark were called inactive. Activity calls are given as the source filed them. Calls follow the shape of the dose curve; as a rule, active = well fitted cell-killing curve with a large enough effect; inconclusive = small, poorly fitted or top-dose-only effect, or effect the other way; inactive = no such curve, though single readings can be large or run the other way.
# Assay: Quantitative High-Throughput drug screen in 47 multiple myeloma cell lines against the NCATS MIPE library collection: RPMI8226_ATCC cell viability assay (AID 1919871); also: nearly all actives have a fitted effect of over 30% in size
# Details: RPMI8226 myeloma viability, CellTiter-Glo ATP luminescence, 48 h; series mostly up to 45.8 µM; viability (% of control): at the top concentration
# In short: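 500 cells/well; MIPE 4.0 drugs pin-transferred; 48 h, 37C, 5% CO2. CellTiter-Glo, 5 min RT, luminescence. Controls: DMSO 100%, media 0%.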
# Potency is read from the fitted curve at half-maximal effect.
Compound,viability (% of control) [%],Potency
Cc1[nH]c(=O)c(C#N)cc1-c1ccncc1,85.1,–
CCOc1cc(N2CCC(O)CC2)ccc1Nc1ncc2c(n1)N(C)c1ccccc1C(=O)N2C,–,20.9 µM (active)
COc1ccc2nc(S(=O)Cc3ncc(C)c(OC)c3C)[nH]c2c1 (stereo not given),92.4,–
Nc1ccc(S(=O)(=O)Nc2ccnn2-c2ccccc2)cc1,145,–
O=NN(CCCl)C(=O)NCCCl,121,–
COCC(=O)NCC=Cc1ccc2ncnc(Nc3ccc(Oc4ccc(C)nc4)c(C)c3)c2c1,–,16.6 µM (active)
Cc1c(C)c2c(c(C)c1O)CCC(C)(COc1ccc(CC3SC(=O)NC3=O)cc1)O2 (stereo not given),104,–
COc1c(Cl)cc2c([nH]c3cnccc32)c1NC(=O)c1cccnc1C,110,–
CCc1cc(Nc2nccc(-c3c(-c4ccc(OC)c(C(=O)Nc5c(F)cccc5F)c4)nc4ccccn34)n2)c(OC)cc1N1CCC(N2CCN(S(C)(=O)=O)CC2)CC1,–,20.9 µM (active)
COc1ccc(-c2ccc3c(N4CCOCC4)nc(N4C[C@@H](C)O[C@@H](C)C4)nc3n2)cc1CO,–,0.0935 µM (active)
CCn1cc(C(=O)O)c(=O)c2cc(F)c(N3CCNC(C)C3)c(F)c21 (stereo not given),115,–
Nc1nc2c(ncn2COCCO)c(=O)[nH]1,118,–
OC(CN1CCC(Cc2ccc(F)cc2)CC1)c1ccc(Cl)cc1 (stereo not given),102,–
CCN(c1ccccc1)c1cc(NC)[n+](C)c(C)n1,112,–
CCOC(=O)C1=C[C@]2(CC)CCCN3CCc4c(n1c1ccccc41)[C@@H]32,–,14.8 µM (active)
CCCCNc1cc(C(=O)O)cc(S(N)(=O)=O)c1Oc1ccccc1,127,–
Cc1cc(Nc2nc(N[C@@H](C)c3ncc(F)cn3)ncc2Cl)n[nH]1,–,11.8 µM (active)
Cc1cn[nH]c1,–,0.118 µM (active)
COc1cc(Oc2ccnc3cc(OC)c(OC)cc23)ccc1NC(=O)NC(C)c1nccs1 (stereo not given),–,16.6 µM (active)
CN(C)c1ccc(Nc2nc(N)n(C(=O)c3c(F)cccc3F)n2)cc1,129,–
Fc1ccc(Cl)cc1-c1nc(Nc2ccncc2)c2nccnc2n1,109,–
O=c1[nH]cnc2[nH]ncc12,110,–
CC(C)OC(=O)C1=CN(C(=O)c2ccc(F)c(F)c2)CC(C)(C)c2c1[nH]c1ccccc21,95.8,–
Cc1[nH]c(=O)c(C#N)cc1-c1ccc2nccn2c1,83.5,–
CC(c1cc2ccccc2s1)N(O)C(N)=O (stereo not given),117,–
O=C(c1cc(Cc2n[nH]c(=O)c3ccccc23)ccc1F)N1CCN(C(=O)C2CC2)CC1,85.6,–
COc1cccc2cc(-c3nc(C4CCC(C(=O)O)CC4)n4ncnc(N)c34)[nH]c12 (stereo not given),–,0.59 µM (active)
COc1ccc([C@@H]2CC(=O)c3c(O)cc(O[C@@H]4O[C@H](CO[C@@H]5O[C@@H](C)[C@H](O)[C@@H](O)[C@@H]5O)[C@@H](O)[C@H](O)[C@@H]4O)cc3O2)cc1O,–,inactive
Cn1cnc2c(F)c(Nc3ccc(Br)cc3Cl)c(C(=O)NOCCO)cc21,–,0.935 µM (active)
CS(=O)(=O)c1cccc(CNc2nc(Nc3ccc4c(c3)CCC(=O)N4)ncc2C(F)(F)F)c1,–,18.7 µM (active)
